This is an account of results in PubChem BioAssay (NCATS).

Values joined by “and” are separate entries in the source; they are usually repeats but may differ in a detail not shown here. Equal entries are not always repeated. Inconclusive results are not listed. A call without a number means that no potency is given here. A structure can be active in one record and inactive in another. Active and inactive are the calls of the source. Calls follow the shape of the dose curve; as a rule, active = well fitted curve in the direction sought with a large enough effect; inconclusive = small, poorly fitted or top-dose-only effect, or another doubt; inactive = no such curve, though single readings can be large; an effect the other way counts as inactive or inconclusive.

Sequence of Rap guanine nucleotide exchange factor 4 (Homo sapiens) (Q8WZA2 whole entry, looked up): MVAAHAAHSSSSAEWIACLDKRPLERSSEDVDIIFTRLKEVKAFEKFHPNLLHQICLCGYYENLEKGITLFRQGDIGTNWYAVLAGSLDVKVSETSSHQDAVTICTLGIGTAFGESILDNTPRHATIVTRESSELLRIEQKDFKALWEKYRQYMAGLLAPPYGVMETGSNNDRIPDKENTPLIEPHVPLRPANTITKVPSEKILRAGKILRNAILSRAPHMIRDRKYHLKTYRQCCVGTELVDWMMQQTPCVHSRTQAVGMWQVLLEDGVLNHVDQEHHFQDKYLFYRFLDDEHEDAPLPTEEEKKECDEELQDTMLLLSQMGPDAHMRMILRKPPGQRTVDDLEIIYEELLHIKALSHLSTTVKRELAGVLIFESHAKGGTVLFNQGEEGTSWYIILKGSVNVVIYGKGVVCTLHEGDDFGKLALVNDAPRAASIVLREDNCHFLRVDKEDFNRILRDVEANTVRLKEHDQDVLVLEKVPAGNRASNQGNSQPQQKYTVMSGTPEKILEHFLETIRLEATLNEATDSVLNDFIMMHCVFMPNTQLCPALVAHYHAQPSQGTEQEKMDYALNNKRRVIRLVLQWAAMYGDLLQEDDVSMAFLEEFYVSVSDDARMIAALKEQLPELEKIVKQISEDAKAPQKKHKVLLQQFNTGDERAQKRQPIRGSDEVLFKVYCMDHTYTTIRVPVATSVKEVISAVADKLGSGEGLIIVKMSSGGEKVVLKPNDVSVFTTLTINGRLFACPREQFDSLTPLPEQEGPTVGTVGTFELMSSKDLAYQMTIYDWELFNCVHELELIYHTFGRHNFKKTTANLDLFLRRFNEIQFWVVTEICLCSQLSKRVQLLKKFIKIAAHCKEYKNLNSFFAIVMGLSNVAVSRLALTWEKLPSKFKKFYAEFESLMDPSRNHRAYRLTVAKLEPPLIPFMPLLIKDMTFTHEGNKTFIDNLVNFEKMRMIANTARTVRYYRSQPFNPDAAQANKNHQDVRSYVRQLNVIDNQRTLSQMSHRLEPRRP

System in the first assay: not listed separately
Briefly: Primary qHTS for inhibitors of nuclear receptor binding SET domain protein 2 (NSD2) in an RCH-ACV wild type WT cells (2C) (AID 1645877). Also: nearly all actives have a fitted effect of over 70% in size. Also: potency is read from the fitted curve at half-maximal effect. The following applies: RCH-ACV (leukaemia line) NSD2 WT (2C) viability, CellTiter-Glo, 72 h; series mostly up to 44.9 µM. (In general: Quantitative high-throughput screening tests each substance at several concentrations.)
As to `O=C(O)CC1(O)C(=O)Nc2ccccc21` (stereo not drawn), the Potency entry is “inactive”.
Take `CCc1nnc(NS(=O)(=O)c2ccc(NC(=S)NC(=O)/C=C/c3ccc(F)cc3)cc2)s1`: the Potency entry is “inactive”.
`COC(=O)C1=CO[C@@H](O[C@@H]2O[C@H](CO)[C@@H](O)[C@H](O)[C@H]2O)[C@@H]2C(CO)=CC[C@H]12`: the Potency result was “inactive”.
Take `Cc1noc2c1-c1ccccc1C(c1ccc(Cl)cc1)=N[C@H]2CC(N)=O`: the Potency entry was “inactive and 525 nM (active)”.
The same measure, in the same setting: the value for `N=C(N)c1ccc2nc(-c3cc(CC(=O)NC(CC(=O)O)C(=O)O)cc(-c4cc(S(N)(=O)=O)ccc4O)c3O)[nH]c2c1` (stereo not drawn) was “inactive”; that for `CC1=C[C@H]2[C@@H](CC1=O)[C@H](C)C[C@H](O)[C@H]2C(C)C` was “inactive”; that for `COc1cc(/C=C/c2ccccc2)c(C(=O)O)c(O)c1CC=C(C)C` was “inactive”.
`C=C(CO)C(=O)O[C@H]1C[C@@]23O[C@@H]2CC/C(=C/[C@H]2OC(=O)C(=C)[C@H]12)CO[C@H]3O`: the Potency is 8.98 µM (active).
`OCC1=C[C@@H](O)[C@@H]2C=CO[C@@H](O[C@@H]3O[C@H](CO)[C@@H](O)[C@H](O)[C@H]3O)[C@H]12`: the Potency entry is “inactive”.
With `CC1CC2(O)OC(=O)C3=C2C(CCC3)[C@@]12C[C@@H](c1ccoc1)OC2=O` (stereo partly drawn), the Potency entry was “inactive”.
For the molecule `C/C=C1/CC2C(=O)Nc3cc(O)c(OC)cc3C(=O)N2C1` (stereo not drawn), the Potency is 10.1 µM (active).
In the case of `CCC(=O)OCC(=O)[C@@]1(OC(=O)CC)[C@@H](C)C[C@H]2[C@@H]3CCC4=CC(=O)C=C[C@]4(C)[C@@]3(F)[C@@H](O)C[C@@]21C`, the Potency is 0.0073 µM (active).
Same read-out and setting: the value for `COc1cc(Nc2ccc([N+](=O)[O-])cc2C(=O)O)cc2ccccc12` was “inactive”.
On to `COc1ccc(CCC(=O)c2c(O)cc(O[C@@H]3O[C@H](CO)[C@@H](O)[C@H](O)[C@H]3O[C@@H]3O[C@@H](C)[C@H](O)[C@@H](O)[C@H]3O)cc2O)cc1O`, for which the Potency result is “inactive”.
`COc1c(C)c(OCC(O)C(C)(C)O)cc2c1CNC2=O` (stereo not drawn): the Potency result was “inactive”.
Regarding `CC1(C)CC[C@]2(C(=O)O)CC[C@]3(C)C(=CCC4[C@@]5(C)C[C@H](O)[C@H](O[C@@H]6O[C@H](CO)[C@@H](O)[C@H](O)[C@H]6O)[C@@](C)(CO)C5[C@H](O)C[C@]43C)[C@@H]2C1` (stereo partly drawn), the Potency entry was “inactive”.
For `COc1ccc(S(=O)(=O)Nc2nc(-c3cccc([N+](=O)[O-])c3)cs2)cc1OC`, the Potency result is “inactive”.
Consider `O=C(/C=C/c1ccccc1)OC[C@H]1O[C@@H](OC(=O)c2cc(O)c(O)c(O)c2)[C@H](O)[C@@H](O)[C@@H]1O`, for which the Potency result was “inactive”.
For the molecule `C/C=C(\C)C(=O)O[C@H]1C=CC(=O)O[C@H]1/C=C/[C@H](O)[C@@H](C)O`, the Potency was 23 µM (active).
With `Cc1c(O)cc2c(c1O)COC1(O)CCCOC21` (stereo not drawn), the Potency entry is “inactive”.
Turning to `C=C(C(=O)OC)[C@]12O[C@@](C)(CC[C@@]3(O)/C(=C\C)C(=O)O[C@]3(C)C[C@@H]1OC(=O)C(CO)CN1CCCC1C(=O)O)CC2=O` (stereo partly drawn), the Potency was 6.82 µM (active).
As for `C/C=C(\C)C(=O)OC1C2(O)CC3=C4CC(=O)OC(c5ccoc5)C4(C)CCC3C(C)(C2=O)C(C(OC(C)=O)C(=O)OC)C1(C)C` (stereo not drawn), the Potency was 3.83 µM (active).
`C/C=C/C=C/C1=C2C(=O)C3(C)C4C(C(=O)CC(O)/C=C/C)=C(O1)C1(C)C2C2(C)OC1(O)C4(C)OC23O` (stereo not drawn): the Potency was 7.96 µM (active).
On to `COC(=O)/C=C/c1ccc(O[C@@H]2O[C@H](CO)[C@@H](O)[C@H](O)[C@H]2O)cc1`, for which the Potency was 8.01 µM (active).
Same read-out and setting: next, `COC(=O)C1C(O)CCC2CN3CCc4c([nH]c5ccccc45)C3CC21` (stereo not drawn): “inactive”; `O=C(O)CCc1ccc(NCc2cccc3c2CCCN3CCOc2ccccc2)cc1F`: “inactive”.

The target in a further assay is Rap guanine nucleotide exchange factor 3 (Homo sapiens) (UniProt O95398). Kind of assay: Confirmatory qHTS for antagonist of cAMP-regulated guanine nucleotide exchange factor 3 (EPAC1) (AID 1645880). Also: potency is read from the fitted curve at half-maximal effect; nearly all actives have a fitted effect of over 55% in size. The note with it: EPAC1 Rap1B-BODIPY-GDP exchange, fluorescence. In short, it runs like this: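 Nucleotide exchange uses 100 nM EPAC1, 250 nM RAP1B-BODIPY-GDP and 50 uM GDP, with compounds in a concentration-titration series. After 5 min at room temperature, fluorescence (480 nm ex/540 nm em) is read every 5 min for 30 min. Data are normalized to control ATA and DMSO.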
Sequence of Rap guanine nucleotide exchange factor 3 (Homo sapiens) (O95398 whole entry, looked up): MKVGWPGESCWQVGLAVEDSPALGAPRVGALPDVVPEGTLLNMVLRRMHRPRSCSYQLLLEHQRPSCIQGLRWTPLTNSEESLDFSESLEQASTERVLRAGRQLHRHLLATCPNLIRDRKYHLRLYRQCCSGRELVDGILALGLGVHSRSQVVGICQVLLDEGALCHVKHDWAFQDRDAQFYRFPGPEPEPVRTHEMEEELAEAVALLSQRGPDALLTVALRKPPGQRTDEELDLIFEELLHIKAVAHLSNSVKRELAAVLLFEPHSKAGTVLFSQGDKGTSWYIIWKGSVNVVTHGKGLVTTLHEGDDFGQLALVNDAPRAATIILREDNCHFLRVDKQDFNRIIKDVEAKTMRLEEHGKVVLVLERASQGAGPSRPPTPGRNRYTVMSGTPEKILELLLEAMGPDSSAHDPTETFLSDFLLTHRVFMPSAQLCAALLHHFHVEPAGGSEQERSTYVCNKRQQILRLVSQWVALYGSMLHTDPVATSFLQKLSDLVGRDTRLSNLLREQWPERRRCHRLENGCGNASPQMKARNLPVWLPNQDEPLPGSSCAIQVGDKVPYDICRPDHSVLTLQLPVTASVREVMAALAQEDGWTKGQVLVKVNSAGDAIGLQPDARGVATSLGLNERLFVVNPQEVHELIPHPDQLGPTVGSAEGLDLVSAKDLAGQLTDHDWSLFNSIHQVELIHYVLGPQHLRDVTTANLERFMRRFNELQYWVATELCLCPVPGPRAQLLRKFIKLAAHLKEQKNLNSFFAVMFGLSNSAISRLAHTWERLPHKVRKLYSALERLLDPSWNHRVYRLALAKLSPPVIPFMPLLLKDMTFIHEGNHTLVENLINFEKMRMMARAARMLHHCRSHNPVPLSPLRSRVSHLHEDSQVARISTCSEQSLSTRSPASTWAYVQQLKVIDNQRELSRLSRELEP
For the molecule `CCc1nnc(NS(=O)(=O)c2ccc(NC(=S)NC(=O)/C=C/c3ccc(F)cc3)cc2)s1`, the Potency was 37.9 µM (active).
Same read-out and setting: next, `CCOc1ccc(-c2cc(NC(=O)c3c(F)cccc3F)c(C(=O)O)s2)cc1`: 9.53 µM (active); `Cc1ccc([C@@H]2CC=C(C(=O)O)[C@H](c3ccc(C(C)(C)C)cc3)N2S(=O)(=O)c2ccc(C)cc2)cc1`: 50.1 µM (active).

The target is the same in a further assay. Briefly: Confirmatory qHTS for agonist of cAMP-regulated guanine nucleotide exchange factor 3 (EPAC1) (AID 1645881).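 Also: EPAC1 catalysed release of BODIPY-GDP from Rap1B seen as fluorescence loss; nearly all actives have a fitted effect of over 75% in size.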 The following applies: EPAC1 Rap1B BODIPY-GDP exchange fluorescence, 100% = cAMP control response; series mostly up to 154 µM.
`CCc1nnc(NS(=O)(=O)c2ccc(NC(=S)NC(=O)/C=C/c3ccc(F)cc3)cc2)s1`: the result was inactive.
For the molecule `CCOc1ccc(-c2cc(NC(=O)c3c(F)cccc3F)c(C(=O)O)s2)cc1`, the outcome was inactive.
For the molecule `Cc1ccc([C@@H]2CC=C(C(=O)O)[C@H](c3ccc(C(C)(C)C)cc3)N2S(=O)(=O)c2ccc(C)cc2)cc1`, the molecule was called inactive.

A further assay has as its target Rap guanine nucleotide exchange factor 4 (Homo sapiens) (UniProt Q8WZA2). Kind of assay: Confirmatory qHTS for agonist of cAMP-regulated guanine nucleotide exchange factor 4 (EPAC2) (AID 1645884). Also: nearly all actives have a fitted effect of over 65% in size. The following applies: EPAC2 GEF activity, Rap1B-BODIPY-GDP fluorescence, percent relative to cAMP agonist control; series mostly up to 154 µM.
As for `CCc1nnc(NS(=O)(=O)c2ccc(NC(=S)NC(=O)/C=C/c3ccc(F)cc3)cc2)s1`, the outcome was inactive.
As for `CCOc1ccc(-c2cc(NC(=O)c3c(F)cccc3F)c(C(=O)O)s2)cc1`, the molecule was called inactive.
For `Cc1ccc([C@@H]2CC=C(C(=O)O)[C@H](c3ccc(C(C)(C)C)cc3)N2S(=O)(=O)c2ccc(C)cc2)cc1`, the activation was 5.81% [at 17.1 µM] (inactive).

Another assay concerns the target Rap guanine nucleotide exchange factor 3 (Homo sapiens) (UniProt O95398). Briefly: Counterscreen qHTS for antagonist of cAMP-regulated guanine nucleotide exchange factor 3 (EPAC1) (AID 1645888).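 Also: fluorescence loss as bound BODIPY-GDP is released from Rap1B.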 The note with it: Rap1B-BODIPY-GDP nucleotide exchange, fluorescence; series mostly up to 154 µM. In short, it runs like this:
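Rap1B–BODIPY-GDP (250 nM) with 50 uM GDP; compounds pin-transferred to 9.74 nM–152 uM final (activator) or from 7.32 nM upwards (inhibitor). Fluorescence Ex/Em 480/540 nm read at 5 and 30 min, then after adding cAMP or buffer, at room temperature.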
In the case of `CCc1nnc(NS(=O)(=O)c2ccc(NC(=S)NC(=O)/C=C/c3ccc(F)cc3)cc2)s1`, the call was inactive.
In the case of `CCOc1ccc(-c2cc(NC(=O)c3c(F)cccc3F)c(C(=O)O)s2)cc1`, the result was inactive.
For the molecule `Cc1ccc([C@@H]2CC=C(C(=O)O)[C@H](c3ccc(C(C)(C)C)cc3)N2S(=O)(=O)c2ccc(C)cc2)cc1`, the activity change, negative = inhibition is -12.2% [at 30.8 µM] (inactive).
